According to PubChem BioAssay (NCI):
This is part of a sample that, as a whole, favours compounds with a hit. Of some 83,000 tested, about 20% had one in any assay.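 Percent growth is the endpoint: 0 to 100 indicates growth inhibition (40 means 60% inhibition), 0 means no net growth, and negative values indicate cell death.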 A number with no mark means an inactive call. The source made the active and inactive calls.

tested on: RPMI-8226 leukemia; experiment: NCI-60 one-dose screen, 48 h (100 = growth as untreated, 0 = no growth, -100 = all killed); details: 10 µM unless noted
Protocol: Growth inhibition of the RPMI-8226 human tumor cell line is measured as a screen for anti-cancer activity. Cells are grown in 96 well plates and exposed to the test compound for 48 hours. Compounds are tested at a single concentration, which is 10^-5 M for most compounds. The reported endpoint is percent growth (GI% or GIPRCNT), where numbers from 0 - 100% represent growth inhibition, and numbers from -100% - 0 represent cell death. For example, a value of 40 represents 60% growth inhibition. A value of 0 means no net growth occurred over the course of the experiment. A value of -40 indicates 40% of cells at the beginning of the experiment died by the end of the experiment. A value of -100 means all cells are dead at the end of the experiment.
NCI-60 Human Tumor Cell Lines Screen was performed using the standard one-dose NCI protocol, which is described in more detail at https://dtp.cancer.gov/discovery_development/nci-60/default.htm.
Compounds with GIPRCNT values below 10 were considered active. Activity score was based on GIPRCNT using the following formula: […]
Score is 0 for GIPRCNT values of 100 or above, 50 for GIPRCNT values of 0, and 100 for GIPRCNT values of -100.

SMILES	growth
CC(C)=CCC[C@](C)(O)C1CC[C@]2(C)[C@@H]1CC[C@@H]1[C@@]3(C)CC/C(=N\OCCC#N)C(C)(C)[C@@H]3CC[C@]12C (stereo not given in full)	36%
Cc1ccc(Nc2cc(N)nc(N)n2)cc1	93.5%
COc1ccc(Nc2nccc(Nc3ccc4[nH]ncc4c3)n2)cc1	2.72% (active)
O=c1c2cccc3c(N4CCOCC4)ccc(c32)c2nc3ccccc3n12	81.7%
O=C(Nc1ncc(Cc2ccc(Cl)cc2)s1)c1ccc2c(c1)OCCO2	20%
COc1ccc(C(=O)C2OC3=C(C(=O)CC(C)(C)C3)C2c2cccc(Oc3ccccc3)c2)cc1 (stereo not given)	85.7%
NS(=O)(=O)Oc1cccc(-c2nc3sccn3c2-c2ccccc2)c1	44.1%
CCN1C(=O)N(CC)C2C1NC(=S)N2/N=C/C=C/c1cccs1 (stereo not given)	25.4%
CCOC(=O)c1c2c(n3ccc(NC(=O)CCN4CCCC4)cc13)C(=O)c1ncccc1C2=O	-31.8% (active)
O=C(c1ccc(F)cc1)C1CCN(CCn2c(=O)[nH]c3ccccc3c2=O)CC1	104%
FC(F)(F)c1cccc(-c2nnn(Cc3cc(-c4cccc(Cl)c4)no3)n2)c1	102%
CC(=O)CC(=O)c1ccccc1.[Cu+2]	97.8%
CN(C)CCOc1nc2c3cc([N+](=O)[O-])ccc3nn2c2ccccc12	41.8%
Cn1ccnc1C(=O)/C=C/c1ccc(CC(=O)Nc2cc(F)c(F)c(F)c2)cc1	4.01% (active)
COc1ccc2c(O)cc3c(c2c1)[C@H](CCl)CN3C(=O)c1cc2cc(NC(=O)CCN3CCOCC3)ccc2[se]1	79.7%
O=C(OCC(O)(CO)C(=O)NC12CC3CC(CC(C3)C1)C2)c1ccc(Cl)cc1 (stereo not given)	105%
CC(C)C(=O)Nc1ncc(C(=O)NCCN(Cc2ccccc2)C(=O)c2ccc(S(=O)(=O)Nc3ccccc3)cc2)s1	97.6%
C#Cc1ccc(NC(=O)Cc2ccc(/C=C/C(=O)c3nccn3C)cc2)cc1	19.2%
CC1(C)C2=C(C(=O)N1Cc1ccccc1)C(c1ccco1)N(C(=O)C1CCC1)CCN2 (stereo not given)	106%
C=C1C(=O)O[C@H]2[C@H]1CC/C(COC(=O)NCc1ccc(Cn3c(=O)sn(CCCC)c3=O)cc1)=C\CC[C@@]1(C)O[C@@H]21	-15.8% (active)

SMILES	growth
Cn1cc(-c2ccc3c(Nc4cccc(NC(=O)Nc5cccc(F)c5)c4)ncnc3c2)cn1	-25.4% (active)
CCOC(=O)c1cnc2sc(-c3ccc(OC)cc3)nc2c1Cl	93.1%
Cc1nn(-c2ccccc2)c(Oc2ccccc2)c1/C=N/NC(=O)Cn1c(=O)sc2ccccc21	33.8%
CO[C@]12C=C/C(=C(/C(=O)OCc3cccnc3)C(=O)CCCCCCCC[C@]3(OC)C=C/C(=C(/C(=O)OCc4cccnc4)C(=O)CCCCCCCC1)O3)O2	-30.4% (active)
CCCNNC(=O)c1ccc(CNC(=O)/C=C/c2ccccc2)cc1	18.9% [2.5 µM]
COc1ccc2c(c1)c(-c1nc(-c3cn(C)c4ccncc34)cs1)cn2C	-48% (active)
CN1CCN(Cc2ccc(NC(=O)c3cncc(C#Cc4cnc(N)c5ccc(C#N)cc45)c3)cc2C(F)(F)F)CC1	-25.3% (active)
CNC(=O)c1cc(Oc2ccc3nc(NC(=O)Nc4ccc(F)cc4F)sc3c2)ccn1	72.9%
CCN(CC)CCCC(Nc1c2ccc(Cl)cc2nc2ccc(OC)cc12)c1ccncc1 (stereo not given)	74.3%
COc1cccc(-c2cc(-c3ccc(Nc4nc(Nc5ccc(Cl)cc5)nc(Nc5ccc(Cl)cc5)n4)cc3)nc(N)c2C#N)c1	-55.8% (active)
O=c1oc2ccccc2cc1-c1nn(-c2ccccc2)cc1/C=N/Nc1nc(-c2ccccc2)c(N=Nc2ccccc2)s1	63.1%
Cc1nc2ccccc2c(/C=C/c2ccc(Cl)cc2)c1C(=O)/C=C/c1ccccc1	-11.8% (active)
CNC(=O)c1cc(Oc2ccc3nc(NC(=O)c4cc(C(F)(F)F)cc(C(F)(F)F)c4)sc3c2)ccn1	9.36% (active)
COc1ccc(-c2ccc(-c3ccc(C(=N)N)nc3)s2)cc1	-41.1% (active)
CN(C)C(=O)OCc1ccc2c(Cl)cc(Cl)c(O)c2n1	34.7%
Oc1ccc(Cc2ccc(O)c3ncccc23)c2cccnc12	8.21% (active)
Cc1ccc(C2(C)NC(=O)N(CC(=O)Nc3cccc(C)c3)C2=O)cc1 (stereo not given)	67.8%
NC(=N\N=C/c1ccc(Cl)cc1Cl)/C(N)=N\N=C/c1ccc(Cl)cc1Cl	62.2%
C=C(CNCCO)[C@@H]1CC[C@]2(CO)CC[C@]3(C)[C@H](CC[C@@H]4[C@@]5(C)CCC(NCCO)C(C)(C)[C@@H]5CC[C@]43C)[C@@H]12 (stereo not given in full)	36.8%
CN1CCN(c2ccc(Nc3ncc4[nH]c(=O)n(Cc5ccccc5N)c4n3)cc2)CC1	105%
